{
  "source": "PubChem BioAssay (NCATS)",
  "key": {"[1]": {"assay": "qHTS for Inhibitors of Plasmodium falciparum (DD2) proliferation (AID 504314)", "summary_of_the_method": "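Erythrocytes infected with P. falciparum Dd2 (0.3% parasitemia, 2.5% hematocrit) exposed to compound 72 h at 37C, 5% CO2. Parasite DNA quantified by SYBR Green fluorescence after saponin/Triton lysis overnight; normalized to 0.29 uM artemisinin and DMSO.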"}, "[2]": {"assay": "qHTS for Inhibitors of Plasmodium falciparum (7G8) proliferation (AID 504316); further: nearly all actives have a fitted effect of over 65% in size", "summary_of_the_method": "(§1)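 Erythrocytes infected with P. falciparum line (0.3% parasitemia, 2.5% hematocrit final) incubated with compounds 72 h at 37 °C, 5% CO2; SYBR Green lysis buffer added, fluorescence read next day. Normalized to 0.29 uM artemisinin and DMSO.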"}, "[3]": {"assay": "qHTS for Inhibitors of Plasmodium falciparum (HB3) proliferation (AID 504318)", "summary_of_the_method": "as §1"}, "[4]": {"assay": "qHTS for Inhibitors of Plasmodium falciparum (CP250) proliferation (AID 504320)", "summary_of_the_method": "as §1"}, "[5]": {"biological_target": "Atrial natriuretic peptide receptor 1 (Homo sapiens) (UniProt P16066)", "sequence (P16066 whole entry, looked up)": "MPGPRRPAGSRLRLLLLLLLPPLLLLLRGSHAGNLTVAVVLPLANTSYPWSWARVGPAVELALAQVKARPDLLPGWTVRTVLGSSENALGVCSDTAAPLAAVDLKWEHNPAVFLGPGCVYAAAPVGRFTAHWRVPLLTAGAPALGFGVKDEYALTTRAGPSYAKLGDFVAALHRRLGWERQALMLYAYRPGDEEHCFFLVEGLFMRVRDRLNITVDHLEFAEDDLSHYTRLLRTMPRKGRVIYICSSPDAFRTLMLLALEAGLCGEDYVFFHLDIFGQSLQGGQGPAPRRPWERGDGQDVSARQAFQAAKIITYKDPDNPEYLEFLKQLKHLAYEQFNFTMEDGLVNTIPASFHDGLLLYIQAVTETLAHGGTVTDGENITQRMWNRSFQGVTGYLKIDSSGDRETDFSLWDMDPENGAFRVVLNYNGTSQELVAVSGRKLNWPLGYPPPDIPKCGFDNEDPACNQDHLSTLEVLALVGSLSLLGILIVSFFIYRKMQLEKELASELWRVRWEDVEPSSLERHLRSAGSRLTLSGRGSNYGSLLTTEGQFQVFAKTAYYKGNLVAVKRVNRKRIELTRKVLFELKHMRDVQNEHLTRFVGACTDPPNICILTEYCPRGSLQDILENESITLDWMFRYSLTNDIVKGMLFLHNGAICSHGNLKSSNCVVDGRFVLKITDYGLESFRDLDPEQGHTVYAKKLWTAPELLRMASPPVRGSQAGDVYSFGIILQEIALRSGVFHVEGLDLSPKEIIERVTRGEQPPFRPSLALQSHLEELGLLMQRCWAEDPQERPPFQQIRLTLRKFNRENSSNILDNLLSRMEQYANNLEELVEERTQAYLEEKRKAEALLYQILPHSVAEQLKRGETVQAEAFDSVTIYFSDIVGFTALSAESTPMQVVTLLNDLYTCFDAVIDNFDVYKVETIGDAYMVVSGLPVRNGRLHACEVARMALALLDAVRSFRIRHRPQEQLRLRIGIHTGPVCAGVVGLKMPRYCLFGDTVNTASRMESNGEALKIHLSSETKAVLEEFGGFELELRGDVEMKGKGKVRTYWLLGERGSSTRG", "assay": "Natriuretic polypeptide receptor (hNpr1) antagonism - Pilot CMLD screen (AID 1347052; calls by dose curve)"}},
  "note": "Results filed as inconclusive are left out. Where a call stands in place of a potency, no number is given. The source made the active and inactive calls. Unless noted, the call rests on the fitted dose curve; in most records, active means well fitted curve in the direction sought with a large enough effect; inconclusive means small, poorly fitted or top-dose-only effect, or another doubt; inactive means no such curve, though single readings can be large; an effect the other way counts as inactive or inconclusive. Potency means the concentration at half of the fitted maximal effect.",
  "data": [
    {"compound": "O=C1c2ccccc2C(=O)N1CCCC[C@]12Cc3c(ccc4ccccc34)[C@H](O1)c1c(cc(-c3ccccc3)oc1=O)O2", "values": [
      {"measurement": "Potency", "setting": "[1]", "result": "0.753 µM (active)"},
      {"measurement": "Potency", "setting": "[2]", "result": "0.379 µM (active)"},
      {"measurement": "Potency", "setting": "[3]", "result": "0.536 µM (active)"},
      {"measurement": "Potency", "setting": "[4]", "result": "1.51 µM (active)"},
      {"measurement": "Potency", "setting": "[5]", "result": "inactive"}
    ]},
    {"compound": "C=CCOC(=O)NC(c1ccc(F)c(F)c1)C(C(=O)CCl)C(=O)OC", "note": "(configuration not stated)", "values": [
      {"measurement": "Potency", "setting": "[1]", "result": "inactive"},
      {"measurement": "Potency", "setting": "[2]", "result": "inactive"},
      {"measurement": "Potency", "setting": "[3]", "result": "inactive"},
      {"measurement": "Potency", "setting": "[4]", "result": "inactive"},
      {"measurement": "Potency", "setting": "[5]", "result": "inactive"}
    ]},
    {"compound": "O=C(C=Cc1cccc([N+](=O)[O-])c1)c1ccccc1", "values": [
      {"measurement": "Potency", "setting": "[1]", "result": "inactive"},
      {"measurement": "Potency", "setting": "[2]", "result": "inactive"},
      {"measurement": "Potency", "setting": "[3]", "result": "inactive"},
      {"measurement": "Potency", "setting": "[4]", "result": "inactive"},
      {"measurement": "Potency", "setting": "[5]", "result": "2.99 µM (active)"}
    ]},
    {"compound": "CCOC(=O)C1=CN(CCC=C(C)C)C(=O)NC1c1ccccc1", "note": "(configuration not stated)", "values": [
      {"measurement": "Potency", "setting": "[1]", "result": "inactive"},
      {"measurement": "Potency", "setting": "[3]", "result": "inactive"},
      {"measurement": "Potency", "setting": "[4]", "result": "inactive"},
      {"measurement": "Potency", "setting": "[5]", "result": "inactive"}
    ]},
    {"compound": "COC(=O)C1=C(C)N(Cc2ccco2)C(=O)NC1c1ccc(Br)cc1", "note": "(configuration not stated)", "values": [
      {"measurement": "Potency", "setting": "[1]", "result": "inactive"},
      {"measurement": "Potency", "setting": "[2]", "result": "inactive"},
      {"measurement": "Potency", "setting": "[4]", "result": "inactive"},
      {"measurement": "Potency", "setting": "[5]", "result": "inactive"}
    ]},
    {"compound": "O=C1CCCC=C1C(CCc1ccccc1)OC(=O)c1ccc(Br)cc1", "note": "(configuration not stated)", "values": [
      {"measurement": "Potency", "setting": "[1]", "result": "inactive"},
      {"measurement": "Potency", "setting": "[2]", "result": "inactive"},
      {"measurement": "Potency", "setting": "[4]", "result": "inactive"},
      {"measurement": "Potency", "setting": "[5]", "result": "inactive"}
    ]},
    {"compound": "COC(=O)N[C@H](C[N+](=O)[O-])C(C)(C)C", "values": [
      {"measurement": "Potency", "setting": "[1]", "result": "inactive"},
      {"measurement": "Potency", "setting": "[2]", "result": "inactive"},
      {"measurement": "Potency", "setting": "[4]", "result": "inactive"},
      {"measurement": "Potency", "setting": "[5]", "result": "inactive"}
    ]},
    {"compound": "COc1ccc(-c2nc(-c3ccccc3)oc2NC2CCCCC2)cc1", "values": [
      {"measurement": "Potency", "setting": "[1]", "result": "inactive"},
      {"measurement": "Potency", "setting": "[2]", "result": "inactive"},
      {"measurement": "Potency", "setting": "[3]", "result": "inactive"},
      {"measurement": "Potency", "setting": "[4]", "result": "inactive"},
      {"measurement": "Potency", "setting": "[5]", "result": "inactive"}
    ]},
    {"compound": "COc1cccc([C@@H]2[C@@H](C)CC[C@@H]3C(=O)NC[C@H](O)CN32)c1", "values": [
      {"measurement": "Potency", "setting": "[1]", "result": "inactive"},
      {"measurement": "Potency", "setting": "[2]", "result": "inactive"},
      {"measurement": "Potency", "setting": "[4]", "result": "inactive"},
      {"measurement": "Potency", "setting": "[5]", "result": "inactive"}
    ]},
    {"compound": "COC(=O)CC=C[C@@H](C)[C@H](NC(=O)OC)c1ccccc1Br", "values": [
      {"measurement": "Potency", "setting": "[1]", "result": "inactive"},
      {"measurement": "Potency", "setting": "[3]", "result": "inactive"},
      {"measurement": "Potency", "setting": "[5]", "result": "inactive"}
    ]},
    {"compound": "CC(CCN1CCc2nc(-c3ccccc3)c(-c3ccccc3)cc2C1)=NOC[C@@H](O)[C@H]1O[C@@H]2OC(C)(C)O[C@H]2[C@@H]1O", "values": [
      {"measurement": "Potency", "setting": "[1]", "result": "inactive"},
      {"measurement": "Potency", "setting": "[2]", "result": "1.9 µM (active)"},
      {"measurement": "Potency", "setting": "[4]", "result": "inactive"},
      {"measurement": "Potency", "setting": "[5]", "result": "inactive"}
    ]}
  ]
}
